The values that follow come from PubChem BioAssay AID588819 (The Scripps Research Institute Molecular Screening Center, 2011).

The whole screen tested about 360,000 compounds, of which about 320 (0.089%) were called active. The sample holds actives, similar compounds and a random draw of the others, so the mix is not that of the screen. Unmarked numbers belong to inactive results. No stated cut-off is given here; in the data, active means activation above about 19% (passing the limit was not always enough); inactive means the rest.

For this experiment, the target named is Muscarinic acetylcholine receptor M1 (Homo sapiens) (UniProt P11229). As to the kind of experiment: human M1 muscarinic receptor positive allosteric modulators, primary screen, CHO-K1 cells, Fluo-8 calcium fluorescence, 1536-well (AID 588819). Particulars: CHO-K1 hM1, Fluo-8 calcium fluorescence, ACh EC20; at 3 µM; stronger effect = higher value; 0% = ACh EC20, 100% = maximal ACh.
Muscarinic acetylcholine receptor M1 (Homo sapiens), sequence (P11229 whole entry, looked up): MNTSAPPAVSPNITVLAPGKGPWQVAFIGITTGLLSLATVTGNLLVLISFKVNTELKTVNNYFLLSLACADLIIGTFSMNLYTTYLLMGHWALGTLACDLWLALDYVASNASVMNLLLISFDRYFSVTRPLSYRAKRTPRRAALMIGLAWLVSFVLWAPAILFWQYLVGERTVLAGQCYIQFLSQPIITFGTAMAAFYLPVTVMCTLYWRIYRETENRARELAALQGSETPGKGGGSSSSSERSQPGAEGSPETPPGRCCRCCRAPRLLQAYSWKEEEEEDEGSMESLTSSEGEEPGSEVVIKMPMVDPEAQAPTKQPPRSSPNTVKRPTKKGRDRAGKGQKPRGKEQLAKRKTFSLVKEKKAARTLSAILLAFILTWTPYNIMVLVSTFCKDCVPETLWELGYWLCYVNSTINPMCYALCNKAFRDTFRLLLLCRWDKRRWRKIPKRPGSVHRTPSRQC
Regarding `Cc1cccc(C)c1NC(=O)C1(N(C(=O)c2ccccn2)c2ccc(O)cc2)CCCCC1`, the activation was -1.06%.

In the case of `CCOc1ccc(-c2cc(C(=O)N/N=C/c3ccc(O)cc3)c3ccccc3n2)cc1`, the activation was 9.09%. The result for `COc1ccccc1N(CCOc1ccccc1)S(=O)(=O)c1ccccc1` reads 0.89%. For `CC(NC(=O)C(C)(C)C)C(c1cccs1)N1CCN(Cc2ccccc2)CC1` (stereo unspecified), the activation is -8.56%. The figure for `COc1ccc(NC(=O)CN(C)C(=O)CC2CCCCC2)cc1` is 15.3%. The figure for `CN(C)c1ccnc2sc3c(=O)n(Cc4ccccc4)cnc3c12` is 23.4% (active). Turning to `COc1cccc(-c2noc(C3CCCN(C(=O)c4ccc(F)cc4)C3)n2)c1` (stereo unspecified), the activation is 22.6%. In the case of `COc1ccc(NC(=O)c2cnc(NS(=O)(=O)c3ccccc3)nc2)cc1`, the activation was 29.7% (active). The result for `CCN(C(=O)COC(=O)/C=C/c1nc2ccccc2s1)C1CCS(=O)(=O)C1` (stereo unspecified) reads -0.52%; that for `Cc1ccc(-c2csc(N3CCN(c4cc5c(cc4Cl)nc(-c4ccncc4)n5CCOCCO)CC3)n2)cc1`, 21.4%. For the compound `COc1ccc([N+](=O)[O-])cc1N(CC(O)Cn1nnc2ccccc21)S(=O)(=O)c1ccc(C)cc1` (stereo unspecified), the activation is 21.8%. Turning to `O=C(O)c1ccc(NN=CC2=C(N3CCOCC3)/C(=C/c3ccccc3)CC2)cc1`, the activation is 1.33%. On to `CCOP(=O)(OCC)C(Nc1ccc([N+](=O)[O-])cc1)c1ccc(Cl)cc1` (stereo unspecified), for which the activation was -2.85%. As to `CC(C)c1nnc(NC(=O)C2CCCN2S(=O)(=O)c2ccc(Cl)cc2)s1` (stereo unspecified), the activation was 10.2%. As to `Cc1cccc(N2CC(C)Cn3c2nc2c3c(=O)n(CC(=O)OCc3ccccc3)c(=O)n2C)c1` (stereo unspecified), the activation is 6.13%.

On to `O=C(Nc1ccccc1C(=O)NCCCn1ccnc1)c1ccc(Cl)cc1Cl`, for which the activation is 7.21%.

For the compound `CC(C)Cn1cnc2c1c(=O)n(CC(=O)NN)c(=O)n2Cc1ccccc1`, the activation is 4.53%. The result for `CC(C)(C)NC(=O)CN(C(=O)c1ccc(Cl)nc1)c1cccc2ccccc12` reads 2.85%; that for `COc1ccc(-n2nc3c(c2NC(=O)c2ccc(N4C(=O)CCC4=O)cc2)CSC3)cc1`, 1.99%.

As for `CC(C)N1CCC(N2CCN(Cc3cccnc3)CC2CCO)CC1` (stereo unspecified), the activation is 7.42%.

As for `Cc1ccc(-c2cc(C(=O)N/N=C/C=C/c3ccco3)c3ccccc3n2)cc1C`, the activation was 21.5% (active). The figure for `CCCCN(C)c1ccc([N+](=O)[O-])cc1` is -3.31%. The figure for `CSCCC(NC(=O)c1ccco1)C(=O)Nc1cc(C)ccn1` (stereo unspecified) is 3.47%; for `CN1CCC(=NNC(=O)c2ccc(N(Cc3ccc(Cl)cc3)S(C)(=O)=O)cc2)CC1` it is 4.92%; for `O=C(CCc1ccccc1)Nc1ccnn1C1CCN(Cc2ccc(OCCO)cc2)CC1` it is -2.48%. The figure for `Cn1c(SCC(=O)N2CCCCC2)nc2c(c1=O)SCC2` is -5.48%; for `CCOC(=O)C1(Cc2cccc(OC)c2)CCCN(S(=O)(=O)c2cccnc2)C1` (stereo unspecified) it is 6.27%; for `COc1cc(C(=O)N(C)Cc2cccc(OC)c2OC)ccc1OCC(=O)Nc1cccc(C(F)(F)F)c1` it is -5.88%. Consider `O=C(C1CCN(C2CCN(Cc3ccc4cc(F)ccc4n3)CC2)CC1)N1CCCC1`, for which the activation is 8.71%.

As to `CCc1cccc(C)c1NS(=O)(=O)c1c(C)nc2sccn2c1=O`, the activation is 4.98%. The figure for `Cc1ccc(-n2c(CNc3ccc(F)cc3)nnc2SCC(=O)N2CCOCC2)cc1` is 7.13%; for `CCCC1NC(=O)NC(C)=C1C(=O)OCC` (stereo unspecified) it is 3.33%; for `Cc1ccc(NC(=O)CSc2nn3c(=O)c(C)nnc3s2)cc1Cl` it is 10.6%.

`CCOc1ccc(S(=O)(=O)N2CCN(C(=O)c3oc4ccccc4c3C)CC2)cc1`: the activation was 24.4% (active). The result for `O=C(NCc1csc(-c2cccs2)n1)C1CC1` reads 9.22%; that for `C=Cn1c(C(=O)O)ccc1-c1ccc(OC)cc1`, -16.6%; that for `O=C(N/N=C/C=C/c1ccco1)c1cccs1`, 8.09%. Turning to `CCC1(CC)C(=O)C2=C3C1[C@H](C(=O)OC)C=C(C(=O)OC)C[C@H]3[C@H]1C(=O)N(Cc3ccccc3)C(=O)[C@H]1[C@H]2C` (stereo partly specified), the activation is -6.86%. The result for `CN(C)/C=C/c1c(C#N)c(=O)ncn1Cc1ccccc1` reads -0.11%; that for `OC(c1nc2ccc(F)cc2[nH]1)C(O)c1nc2ccc(F)cc2[nH]1` (stereo unspecified), 3.09%; that for `COCC(=O)Nc1cc(C(=O)OC)cc(C(=O)OC)c1`, 7.56%.
